In PubChem BioAssay (EPA / NIEHS):
Values joined by “and” are separate entries in the source; they are usually repeats but may differ in a detail not shown here. Equal entries are not always repeated. Records with an inconclusive call do not appear. Active and inactive are the calls of the source. How the source made its calls, unless noted: active means hit-call score of the fitted dose curve at least 0.9, where 1 is the maximum; inactive means score below 0.9.

Experiments:
[1] = BSK_LPS_SRB: Viability Assessment in the BioMAP Diversity Plus: LPS Assay (AID 2283079); settings: primary human HUVEC with PBMC;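 further: total protein by sulforhodamine B absorbance as a cytotoxicity measure; measured one day after compound addition; fitted in both directions against DMSO so loss or gain of signal counts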
Outline: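 Readout is SRB absorbance at 560 nm (0.1% stain, TCA-fixed parallel cultures) as a total-protein cytotoxicity measure. Cells: primary human umbilical vein endothelium plus peripheral blood mononuclear cells, 24 h after chemical exposure; DMSO served as baseline.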

[2] = read-out: Interleukin-1 alpha (IL1a), IL1A (gene 3552); assay: BSK_LPS_IL1a: BioMAP Diversity Plus: LPS Assay for Interleukin-1 alpha (IL1a) Biomarker Activity (AID 2283080); settings: primary human HUVEC with PBMC; actives raise or lower the signal
Outline: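 ELISA read-out of IL-1 alpha from a human primary vascular co-culture (endothelium plus PBMC) under LPS, sampled 24 hours post-dosing. Activity was fitted in both directions relative to DMSO controls.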

[3] = read-out: Monocyte Chemoattractant Protein-1 (MCP1), CCL2 (gene 6347); assay: BSK_LPS_MCP1: BioMAP Diversity Plus: LPS Assay for Monocyte Chemoattractant Protein-1 (MCP1) Biomarker Activity (AID 2283081); settings: primary human HUVEC with PBMC; actives raise or lower the signal;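 on AC50: secreted MCP-1 protein quantified by ELISA in culture supernatant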
Outline: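 Human endothelial–PBMC co-cultures were dosed with chemical, then LPS-driven MCP-1 levels were quantified by ELISA at 24 h. Activity in either direction was fitted versus DMSO negative control.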

[4] = BSK_LPS_PGE2: BioMAP Diversity Plus: LPS Assay for Prostaglandin E2 (PGE2) Biomarker Activity (AID 2283082); settings: primary human HUVEC with PBMC; actives raise or lower the signal;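 on AC50: secreted prostaglandin E2 measured by ELISA in LPS-stimulated co-culture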
Outline: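 HUVEC plus PBMC co-culture stimulated with LPS; secreted PGE2 quantified by ELISA 24 h after chemical dosing. Activity fitted bidirectionally against DMSO as negative control and baseline; parallel SRB total-protein staining served as cytotoxicity check.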

[5] = read-out: Tissue Factor, F3 (gene 2152); assay: BSK_LPS_TissueFactor: BioMAP Diversity Plus: LPS Assay for Tissue Factor Biomarker Activity (AID 2283084); settings: primary human HUVEC with PBMC; actives raise or lower the signal
Outline: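 ELISA signal for cell-surface Tissue Factor (CD142) was read 24 h after compound dosing of an LPS-stimulated human endothelial–PBMC primary co-culture. Gain or loss of signal was scored relative to DMSO.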

[6] = read-out: Tumor necrosis factor (Homo sapiens) (UniProt P01375); assay: BSK_LPS_TNFa: BioMAP Diversity Plus: LPS Assay for Tumour Necrosis Factor alpha (TNFa) Biomarker Activity (AID 2283085); settings: primary human HUVEC with PBMC; actives raise or lower the signal
Outline: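 Human umbilical vein endothelial cells co-cultured with PBMC were exposed to test chemical and TNFa measured by ELISA 24 h after dosing. Bidirectional curve fitting was done relative to DMSO as negative control and baseline.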

[7] = read-out: Vascular cell adhesion molecule 1 (VCAM1), VCAM1 (gene 7412); assay: BSK_LPS_VCAM1: BioMAP Diversity Plus: LPS Assay for Vascular cell adhesion molecule 1 (VCAM1) Biomarker Activity (AID 2283086); settings: primary human HUVEC with PBMC; actives raise or lower the signal
Outline: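 Human umbilical vein endothelial cells co-cultured with peripheral blood mononuclear cells under LPS stimulation were exposed to test chemical for 24 h. VCAM-1 levels were then measured by ELISA, with bidirectional curve fitting relative to DMSO as negative control and baseline.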

CD38, CD38 (gene 952) = assay: BSK_SAg_CD38: BioMAP Diversity Plus: SAg Assay for CD38 Biomarker Activity (AID 2283087); settings: primary human HUVEC with PBMC; actives raise or lower the signal
Outline: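 Fluorescence ELISA of cell-surface CD38 served as the read-out, with either increase or decrease fitted against DMSO controls. Cells were a human umbilical vein endothelium plus PBMC co-culture under SEB/TSST-1 stimulation, measured 24 h after dosing.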

CD40, CD40 (gene 958) = assay: BSK_SAg_CD40: BioMAP Diversity Plus: SAg Assay for CD40 Biomarker Activity (AID 2283088); settings: primary human HUVEC with PBMC; actives raise or lower the signal
Outline: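 Compounds were dosed onto a human primary endothelial–PBMC co-culture, and after 24 h CD40 was quantified by ELISA using a fluorescence signal. Activity in either direction was fitted relative to DMSO.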

CD69, CD69 (gene 969) = assay: BSK_SAg_CD69: BioMAP Diversity Plus: SAg Assay for CD69 Biomarker Activity (AID 2283089); settings: primary human HUVEC with PBMC; actives raise or lower the signal;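 on AC50: cell surface CD69 protein quantified by ELISA with fluorescence detection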
Outline: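 Values derive from bidirectional fitting relative to DMSO vehicle. Cells: umbilical vein endothelium plus peripheral blood mononuclear cells, treated 24 h before fluorescent ELISA for CD69.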

[8] = read-out: Monocyte Chemoattractant Protein-1 (MCP1), CCL2 (gene 6347); assay: BSK_SAg_MCP1: BioMAP Diversity Plus: SAg Assay for Monocyte Chemoattractant Protein-1 (MCP1) Biomarker Activity (AID 2283090); settings: primary human HUVEC with PBMC; actives raise or lower the signal
Outline: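 MCP-1 levels in the endothelial–PBMC SAg co-culture were quantified by ELISA at 24 h post-dosing; both increases and decreases versus DMSO scored. Cytotoxicity monitored by SRB total protein in parallel cultures.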

[9] = read-out: E-selectin (Homo sapiens) (UniProt P16581); assay: BSK_SAg_Eselectin: BioMAP Diversity Plus: SAg Assay for Eselectin Biomarker Activity (AID 2283091); settings: primary human HUVEC with PBMC; actives raise or lower the signal
Outline: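 Co-culture: HUVEC + PBMC. Dose compound; 24 h. ELISA for E-selectin. Bidirectional fit vs DMSO.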

[10] = read-out: Monokine induced gamma interferon (MIG), CXCL9 (gene 4283); assay: BSK_SAg_MIG: BioMAP Diversity Plus: SAg Assay for Monokine induced gamma interferon (MIG) Biomarker Activity (AID 2283092); settings: primary human HUVEC with PBMC; actives raise or lower the signal
Outline: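 Values reflect bidirectional fitting of ELISA-measured MIG against DMSO vehicle, taken 24 h after dosing of a co-culture of human umbilical vein endothelial cells and peripheral blood mononuclear cells.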

[11] = BSK_SAg_PBMCCytotoxicity: PBMC Cytotoxicity Assessment in the BioMAP Diversity Plus: SAg Assay (AID 2283093); settings: primary human HUVEC with PBMC;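 further: PBMC viability measured as Alamar Blue reduction fluorescence at 546/580 nm; fitted both ways against DMSO so a hit may be loss or gain of signal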;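 on AC50: PBMC superantigen activated with SEB plus TSST-1 one hour after compound addition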
Outline: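 Compound added to 75,000 PBMC/well for 1 h; SEB and TSST-1 then added at 20 ng/mL final each; 90 h incubation; Alamar Blue 6 h; read 546/580 nm ex/em. Activity fitted bidirectionally relative to DMSO baseline.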

[12] = read-out: Interleukin-8 (IL8), CXCL8 (gene 3576); assay: BSK_SAg_IL8: BioMAP Diversity Plus: SAg Assay for Interleukin-8 (IL8) Biomarker Activity (AID 2283094); settings: primary human HUVEC with PBMC; actives raise or lower the signal
Outline: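 Human umbilical vein endothelial cells co-cultured with peripheral blood mononuclear cells; IL-8 measured by ELISA 24 h after chemical dosing. Bidirectional concentration-response fitting used DMSO as negative control and activity baseline.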

[13] = BSK_SAg_Proliferation: Cell Proliferation Assessment in the BioMAP Diversity Plus: SAg Assay (AID 2283095); settings: primary human HUVEC with PBMC;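 further: relative cell number as total protein by SRB absorbance in sub-confluent culture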
Outline: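 Human umbilical vein endothelial cells co-cultured with peripheral blood mononuclear cells; total protein measured by sulforhodamine B staining (0.1% SRB after 10% TCA fixation), absorbance at 560 nm, at 96 h. Bidirectional fit against DMSO baseline.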

[14] = molecular target: human CYP19A1, CYP19A1 (gene 1588) (UniProt P11511); assay: NVS_ADME_hCYP19A1: NovaScreen (NVS) CYP450-related Enzyme Activity (ADME) Assay for human CYP19A1 (AID 2283098; active means hit-call score of the fitted dose curve at least 0.9, where 1 is the maximum)
human CYP19A1, CYP19A1 (gene 1588), sequence (P11511 whole entry, looked up): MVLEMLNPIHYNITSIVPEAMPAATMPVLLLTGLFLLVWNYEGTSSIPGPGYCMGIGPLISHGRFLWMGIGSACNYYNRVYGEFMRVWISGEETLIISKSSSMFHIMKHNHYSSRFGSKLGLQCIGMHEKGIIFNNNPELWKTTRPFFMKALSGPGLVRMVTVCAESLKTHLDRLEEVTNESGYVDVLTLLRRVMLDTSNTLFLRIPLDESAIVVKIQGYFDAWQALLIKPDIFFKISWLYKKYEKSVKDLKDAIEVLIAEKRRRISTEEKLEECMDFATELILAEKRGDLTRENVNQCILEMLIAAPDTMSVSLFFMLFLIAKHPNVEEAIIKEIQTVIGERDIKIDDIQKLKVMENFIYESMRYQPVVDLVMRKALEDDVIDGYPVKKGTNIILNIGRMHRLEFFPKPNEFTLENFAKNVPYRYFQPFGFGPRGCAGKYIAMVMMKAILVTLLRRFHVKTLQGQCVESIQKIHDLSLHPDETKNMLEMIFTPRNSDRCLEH
Outline: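 Biochem, cell-free; recombinant enzyme + specific substrate; fluorescence intensity at 0.5 h post-dose; 10 uM duplicate primary, conc. series for actives; acetonitrile = negative control/baseline; positive and negative controls on every plate.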

[15] = molecular target: human CYP2C9, CYP2C9 (gene 1559) (UniProt P11712); assay: NVS_ADME_hCYP2C9: NovaScreen (NVS) CYP450-related Enzyme Activity (ADME) Assay for human CYP2C9 (AID 2283108; active means hit-call score of the fitted dose curve at least 0.9, where 1 is the maximum)
human CYP2C9, CYP2C9 (gene 1559), sequence (P11712 whole entry, looked up): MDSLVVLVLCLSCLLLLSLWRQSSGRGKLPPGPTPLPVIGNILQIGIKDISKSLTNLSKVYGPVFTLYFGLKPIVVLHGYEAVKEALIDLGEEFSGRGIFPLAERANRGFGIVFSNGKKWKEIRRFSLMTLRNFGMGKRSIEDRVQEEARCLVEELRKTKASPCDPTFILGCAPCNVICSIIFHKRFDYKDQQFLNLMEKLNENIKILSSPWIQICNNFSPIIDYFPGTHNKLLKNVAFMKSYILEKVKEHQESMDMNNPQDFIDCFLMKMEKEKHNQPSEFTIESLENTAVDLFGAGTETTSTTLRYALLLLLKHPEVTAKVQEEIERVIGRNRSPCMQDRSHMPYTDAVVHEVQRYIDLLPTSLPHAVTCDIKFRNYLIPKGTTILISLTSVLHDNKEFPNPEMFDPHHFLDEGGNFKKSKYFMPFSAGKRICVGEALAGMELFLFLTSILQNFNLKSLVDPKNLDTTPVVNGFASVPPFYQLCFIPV
Outline: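 Fluorescence readout of CYP2C9 activity (SF9-expressed human enzyme) at 0.75 h. The primary screen used 10 uM in duplicate, with concentration-response follow-up for actives; acetonitrile was the negative control.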

[16] = molecular target: Cytochrome P450 2C19 (Homo sapiens) (UniProt P33261); assay: NVS_ADME_hCYP2C19: NovaScreen (NVS) CYP450-related Enzyme Activity (ADME) Assay for human CYP2C19 (AID 2283113; active means hit-call score of the fitted dose curve at least 0.9, where 1 is the maximum;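 further: potency for inhibition seen as loss of fluorescent signal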)
Outline: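 Fluorescence intensity was measured 1 hour after chemicals were added to insect-cell-derived recombinant CYP2C19 with fluorogenic substrate. Decreased signal versus acetonitrile control was taken as reduced enzyme activity; initial testing used 10 uM in duplicate.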

Measured: AC50

E-selectin (Homo sapiens), sequence (P16581 whole entry, looked up): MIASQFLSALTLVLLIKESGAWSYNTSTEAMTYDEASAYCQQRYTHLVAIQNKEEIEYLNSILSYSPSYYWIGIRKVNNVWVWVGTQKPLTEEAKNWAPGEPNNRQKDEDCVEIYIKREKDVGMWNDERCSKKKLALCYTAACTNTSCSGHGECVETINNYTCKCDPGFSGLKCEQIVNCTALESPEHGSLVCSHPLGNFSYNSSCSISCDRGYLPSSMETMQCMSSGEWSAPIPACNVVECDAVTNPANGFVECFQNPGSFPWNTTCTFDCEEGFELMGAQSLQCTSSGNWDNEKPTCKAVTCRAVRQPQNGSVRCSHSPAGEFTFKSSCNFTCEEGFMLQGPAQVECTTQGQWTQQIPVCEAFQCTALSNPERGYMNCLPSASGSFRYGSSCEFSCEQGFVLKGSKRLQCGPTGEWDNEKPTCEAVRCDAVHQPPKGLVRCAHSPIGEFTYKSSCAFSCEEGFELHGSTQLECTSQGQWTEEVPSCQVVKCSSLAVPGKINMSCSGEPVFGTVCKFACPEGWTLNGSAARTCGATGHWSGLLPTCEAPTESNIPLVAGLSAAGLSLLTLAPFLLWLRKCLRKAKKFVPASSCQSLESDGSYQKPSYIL
Tumor necrosis factor (Homo sapiens), sequence (P01375 whole entry, looked up): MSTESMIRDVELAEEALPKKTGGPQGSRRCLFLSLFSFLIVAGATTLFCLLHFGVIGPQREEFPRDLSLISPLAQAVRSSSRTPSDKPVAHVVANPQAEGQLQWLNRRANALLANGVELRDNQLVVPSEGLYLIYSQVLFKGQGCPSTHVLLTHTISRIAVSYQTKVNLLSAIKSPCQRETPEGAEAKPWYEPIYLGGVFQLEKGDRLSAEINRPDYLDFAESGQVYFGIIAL

CN1C(=O)N(C)C(O)C1O (stereo not drawn)
not listed: [14] | [15] | [16]
inactive: all other assays above

CC(=O)[C@H]1[C@H](C#N)C[C@H]2[C@@H]3CC=C4C[C@@H](O)CC[C@]4(C)[C@H]3CC[C@@]21C
inactive: [14]

CC1OC1C1CCC2(C)OC2C1 (stereo not drawn)
not listed: [14] | [15] | [16]
inactive: all other assays above

C=CCOc1c(Br)cc(Br)cc1Br
active: [3] 54 nM
not listed: [14] | [15] | [16]
inactive: all other assays above

CCOC(=O)c1ccccc1C(=C1C=C(Br)C(=O)C(Br)=C1)c1cc(Br)c(O)c(Br)c1
active: [1] 20.6 µM and 23.2 µM | [2] 17.8 µM and 14.7 µM | [3] 20.8 µM and 20.9 µM | [4] 19.1 µM and 19 µM | [5] 18.2 µM and 12.6 µM | [6] 19.1 µM and 18.9 µM | [7] 20.2 µM and 19.9 µM | CD38, CD38 (gene 952) 20.4 µM and 18.8 µM | CD40, CD40 (gene 958) 19.4 µM and 19.1 µM | CD69, CD69 (gene 969) 15.1 µM and 15.6 µM | [8] 20.7 µM and 21 µM | [9] 20.1 µM and 18.8 µM | [10] 22.2 µM and 23 µM | [12] 19 µM and 18 µM | [13] 18.3 µM and 20.1 µM
inactive: [11]

O=C(Cl)c1cc(C(=O)Cl)cc(C(=O)Cl)c1
active: [1] 30.5 µM | [2] 31 µM | [3] 29900 nM | [5] 33 µM | [6] 36.7 µM | [7] 27.8 µM | CD38, CD38 (gene 952) 28.9 µM | CD40, CD40 (gene 958) 30.3 µM | CD69, CD69 (gene 969) 31.9 µM | [8] 29.1 µM | [9] 36.6 µM | [10] 34.2 µM | [11] 12.6 µM | [12] 20 µM | [13] 12.7 µM
inactive: [4]

c1ccc(-c2ccccn2)nc1
not listed: [14] | [15] | [16]
inactive: all other assays above

CC(C)(c1cc(Br)c(OCCO)c(Br)c1)c1cc(Br)c(OCCO)c(Br)c1
inactive: [2] | [3] | [5] | [6] | [8] | [10] | [11] | [12]
active: [1] 16.2 µM | [4] 121 nM | [7] 16.2 µM | CD38, CD38 (gene 952) 5.1 µM | CD40, CD40 (gene 958) 13.3 µM | CD69, CD69 (gene 969) 2.31 µM | [9] 1.44 µM | [13] 0.479 µM | [15] 0.879 µM | [16] 1.8 µM

CC(CC=O)CCCC(C)(C)O (stereo not drawn)
inactive: [14]

C=C[Si](OC(C)=O)(OC(C)=O)OC(C)=O
not listed: [14] | [15] | [16]
inactive: all other assays above

CCOc1nc(F)cc2nc(S(=O)(=O)Nc3c(Cl)cccc3C(=O)OC)nn12
not listed: [14] | [15] | [16]
inactive: all other assays above
